Results taken from PubChem BioAssay AID1946 (Johns Hopkins Ion Channel Center, 2009).
The campaign covered roughly 2,400 compounds. About 180 (7.5%) were called active. Many of the other results were omitted from the sample, so actives are more common in it than they were. A number with no mark means an inactive call.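 The calls were made as follows: active = readout below zero, meaning a drop past 3 SD under the dofetilide-free negative control mean; inactive = the rest.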

biological target: Potassium voltage-gated channel subfamily KQT member 2 (Rattus norvegicus) (UniProt O88943); assay: KCNQ2 blockade in CHO cells – cell-based, FluxOR thallium flux, counter-screen for hERG block protector project, confirmation (AID 1946); details: FluxOR thallium flux fluorescence, at 10 µM, stronger effect = lower value, zero marks the 3-SD hit cutoff
Sequence (O88943 whole entry, looked up): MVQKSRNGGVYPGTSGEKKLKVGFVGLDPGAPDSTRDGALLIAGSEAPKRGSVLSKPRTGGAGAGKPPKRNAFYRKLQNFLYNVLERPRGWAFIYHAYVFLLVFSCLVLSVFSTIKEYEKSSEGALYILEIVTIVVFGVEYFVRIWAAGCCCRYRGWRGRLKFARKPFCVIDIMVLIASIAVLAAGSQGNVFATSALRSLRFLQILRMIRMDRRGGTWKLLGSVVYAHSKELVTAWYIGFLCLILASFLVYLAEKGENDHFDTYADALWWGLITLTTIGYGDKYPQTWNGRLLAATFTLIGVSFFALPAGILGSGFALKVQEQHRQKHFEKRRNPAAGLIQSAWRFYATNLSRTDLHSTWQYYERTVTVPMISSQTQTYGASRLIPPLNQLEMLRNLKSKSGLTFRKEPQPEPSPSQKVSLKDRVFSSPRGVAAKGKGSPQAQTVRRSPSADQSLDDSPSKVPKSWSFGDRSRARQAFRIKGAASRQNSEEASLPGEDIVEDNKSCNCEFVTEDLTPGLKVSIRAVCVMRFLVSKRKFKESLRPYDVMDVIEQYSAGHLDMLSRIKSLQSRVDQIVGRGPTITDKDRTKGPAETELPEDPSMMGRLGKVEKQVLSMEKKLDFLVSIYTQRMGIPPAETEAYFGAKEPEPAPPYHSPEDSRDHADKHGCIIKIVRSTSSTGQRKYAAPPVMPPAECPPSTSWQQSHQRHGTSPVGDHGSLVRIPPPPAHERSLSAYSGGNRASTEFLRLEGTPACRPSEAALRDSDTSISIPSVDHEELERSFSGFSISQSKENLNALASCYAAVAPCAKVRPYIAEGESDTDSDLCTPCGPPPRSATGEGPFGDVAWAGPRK

Point of comparison: CS(=O)(=O)N(CCc1ccccc1)CC(=O)N1CCN(c2ccc(F)cc2)CC1, activity change vs negative control 1.7%. Against it:
- CCOC(=O)c1c(NC(=O)CN2CCN(C(=O)c3ccco3)CC2)sc2c1CCCC2 — higher, 39%
- O=c1ccc(N=Nc2ccccc2)ccc1O — higher, 109%
- COc1cc(OC)cc(C(=O)NC(=S)N(Cc2ccccc2)C(C)C)c1 — higher, 45.9%
- COc1cc(OC)cc(C(=O)O/N=C(\N)c2cccc(C)c2)c1 — higher, 4.9%
- CC(C)(C)NC(=O)C(=O)NNC(=O)c1cccc(Br)c1 — higher, 40%
- Cc1ccccc1C(=O)NNC(=O)C(=O)Nc1cccc(Cl)c1C — higher, 40.7%
- O=C(Nc1ccsc1C(=O)O)c1ccccc1Cl — higher, 14.8%
- CC(=O)CSc1ncnc2sc3c(c12)CCC(C)C3 (stereo not given) — higher, 111%
- CC(C)(C)c1ccc(/C=C/C(=O)N2CCCCC2)cc1 — higher, 32.8%
- Cn1c(=O)cc(-c2ccccc2)c2ccccc21 — higher, 2.7%
- CCOC(=O)c1c(O)c2ccccc2n(C)c1=O — higher, 17.5%
- Cc1cccc(N2CCN(C(=O)CNC(=O)c3cccc([N+](=O)[O-])c3)CC2)c1C — higher, 1.9%
- CCn1c(SCC(=O)NC(=O)NCc2ccco2)nc2sc(C)c(C)c2c1=O — higher, 43.3%
- C=CCSc1nc2sc3c(c2c(=O)n1CC)CCc1ccccc1-3 — higher, 35%
- O=C(c1ccc(Cl)c(S(=O)(=O)N2CCCC2)c1)N1CCN(c2ccccc2F)CC1 — higher, 14.8%
- S=c1nc(-c2ccc(Br)cc2)[nH]c2ccccc12 — higher, 122%
- Cc1ccc(C(=O)CC(=O)COc2ccc(Cl)cc2C)cc1 — higher, 13.2%
- O=C(CCc1ccccc1)Nc1nccs1 — higher, 4.5%
- O=C(Nc1nnc(-c2ccccc2)o1)c1ccc(Cl)cc1 — higher, 13.6%
- O=C(Nc1nnc(-c2ccc3c(c2)CCCC3)o1)C1COc2ccccc2O1 (stereo not given) — higher, 28%
- O=C(CCC(=O)Nc1ccccc1)NNC(=O)c1ccco1 — higher, 3.9%
- CCCOc1ccc(OC(=O)c2ccc(Br)o2)cc1 — higher, 20.9%
- O=C(NC(=S)Nc1ccccc1)c1csnn1 — higher, 105%
- CC(=O)Nc1ccc(S(=O)(=O)N2CCC(NC(=O)c3ccccc3)CC2)cc1 — higher, 9.4%
- O=C(/C=C/c1ccccc1)Nc1ccc(S(=O)(=O)N2CCOCC2)cc1 — higher, 2%
- CCc1cc2c(=O)n(CCC(C)C)c(=S)[nH]c2s1 — higher, 83.4%
- S=c1nc(COc2ccccc2)[nH]c2ccccc12 — higher, 159%
- CN(C)CCCN=C(NO)c1ccc(Cl)cc1Cl — higher, 6.6%
- CCSc1nc2c(sc3ccccc32)c(=O)n1C(C)C — higher, 54.6%
- O=C(COC(=O)C1CCC(=O)N1)Nc1cc(Cl)ccc1Cl (stereo not given) — higher, 4.6%
- CCOC(=O)c1sc2ncnc(NCc3ccco3)c2c1C — higher, 66.3%
- CCCN(C(=O)c1ccco1)c1nnc(-c2ccncc2)s1 — higher, 7.1%
- Cc1[nH]n2c(=O)cc(C(C)(C)C)nc2c1-c1ccccc1 — higher, 38.2%
- CCOC(=O)C1CCN(C(=O)COC(=O)c2nn(C)c(=O)c3ccccc23)CC1 — higher, 8.5%
- Cc1oc(-c2cccs2)nc1CN1CCC(C(=O)N2CCCC2)CC1 — higher, 12.1%
- CC(=O)c1c(NC(=O)c2ccccc2)[nH]c(-c2ccccc2)nc1=S — higher, 30.6%
- Cc1ccc(-c2nc(N)s[n+]2-c2ccccc2)cc1 — higher, 42.6%
- CCOC(=O)Cc1csc(NC(=S)NC(=O)c2ccccc2C)n1 — higher, 26.3%
- COc1cccc(/C=N/Nc2nc3ccccc3[nH]2)c1O — higher, 24.7%
- COc1ccc(C(=O)NC(=S)N2CCC(C)CC2)cc1Br — higher, 74.7%
- COc1cc(C2NC(=O)NC(C)=C2C(=O)OCC2CCCCC2)ccc1O (stereo not given) — higher, 7.4%
- Cc1ccc(C2c3c(-c4ccccc4O)n[nH]c3C(=O)N2Cc2ccncc2)cc1 (stereo not given) — higher, 10.7%
- Cn1c(O)c(N=Nc2nc(-c3ccccc3)cs2)c2ccccc21 — higher, 90.8%
- Cc1nc(-c2ccccc2)cn(O)c1=O — higher, 20.4%
- c1ccc(CCCNc2ncnc3nc[nH]c23)cc1 — higher, 61.8%
- Cc1ccc(C(C#N)c2ccc3c(C(F)(F)F)cc(C(F)(F)F)nc3n2)cc1 (stereo not given) — higher, 17.2%
- Cc1cc(-c2csc3nc[nH]c(=S)c23)cc(C)c1C — higher, 55.1%
- CC(/C=C1\SC(=S)N(NS(=O)(=O)c2ccccc2)C1=O)=C\c1ccccc1 — higher, 47.5%
- O=C(CN1CCCCCC1)Nc1ccc(Oc2ccccc2)cc1 — higher, 3.4%
- O=C(CN1CCN(Cc2ccccc2)CC1)NCc1ccccc1Cl — higher, 17.7%

In the case of COc1cc(OC)cc(C(=O)OCC(=O)N(C)c2ccccc2)c1, the activity change vs negative control is reported as -0.3% (active).
In the case of O=C(Nc1cccn(Cc2c(Cl)cccc2Cl)c1=O)c1ccccc1Cl, the activity change vs negative control is reported as -1.1% (active).
With CCOc1ccc(N(CC)C(=O)COc2cc(=O)n(C)c3ccccc23)cc1 the activity change vs negative control was -3.3% (active).
For CC(=O)c1ccc(N2CCN(C(=O)Cc3ccccc3)CC2)c(F)c1, the activity change vs negative control was -0.2% (active).
With O=C(CCc1ccccc1)Nc1nnc(-c2ccccn2)o1 the activity change vs negative control was -2.9% (active).
CCC(=O)Nc1nnc(-c2ccccn2)o1 was tested, and the activity change vs negative control was -0.7% (active).
For CC(=O)Nc1ccc(S(=O)(=O)N2CCC(C(=O)O)CC2)cc1, the activity change vs negative control was -3% (active).
COCC(=O)Nc1cc(C)cn(Cc2c(F)cccc2Cl)c1=O was tested, and the activity change vs negative control was -0.6% (active).
With CC1CCCN(C(=O)COC(=O)c2cc(-c3cccs3)nn2-c2ccccc2)C1 (stereo not given) the activity change vs negative control was -2.5% (active).
With COc1cccc2cc(-c3nc4ccccc4[nH]3)c(=O)oc12 the activity change vs negative control was -9.4% (active).
COc1cc(C2c3c(n[nH]c3C)C(=O)N2c2ccc(C)cc2)ccc1O (stereo not given) was tested, and the activity change vs negative control was -5% (active).
CC1=NN(c2nc(-c3ccccc3)cs2)C(=O)C1N=Nc1ccccc1 (stereo not given) was tested, and the activity change vs negative control was -5% (active).
Fc1ccc(N2CCN(c3ccc4c(C(F)(F)F)cc(C(F)(F)F)nc4n3)CC2)cc1 was tested, and the activity change vs negative control was -5.3% (active).
With O=C(CN1CCCCCCC1)Nc1cccc(Cl)c1Cl the activity change vs negative control was -6.4% (active).
